These results are taken from PubChem BioAssay AID1851 (National Center for Advancing Translational Sciences (NCATS), 2009).

Structures are written as SMILES. The whole screen tested about 16,000 compounds, of which about 5,800 (36%) were called active. Roughly 23% stayed inconclusive and do not appear here. This is one part of the list. A number with no mark means an inactive call. Calls follow the shape of the dose curve; as a rule, active = well fitted curve in the direction sought with a large enough effect; inconclusive = small, poorly fitted or top-dose-only effect, or effect the other way; inactive = no such curve, though single readings can be large or run the other way.
% is scaled to controls: 0 for no effect and ±100 for the full control effect.

Cytochrome P450 2C19 (Homo sapiens), sequence (P33261 whole entry, looked up): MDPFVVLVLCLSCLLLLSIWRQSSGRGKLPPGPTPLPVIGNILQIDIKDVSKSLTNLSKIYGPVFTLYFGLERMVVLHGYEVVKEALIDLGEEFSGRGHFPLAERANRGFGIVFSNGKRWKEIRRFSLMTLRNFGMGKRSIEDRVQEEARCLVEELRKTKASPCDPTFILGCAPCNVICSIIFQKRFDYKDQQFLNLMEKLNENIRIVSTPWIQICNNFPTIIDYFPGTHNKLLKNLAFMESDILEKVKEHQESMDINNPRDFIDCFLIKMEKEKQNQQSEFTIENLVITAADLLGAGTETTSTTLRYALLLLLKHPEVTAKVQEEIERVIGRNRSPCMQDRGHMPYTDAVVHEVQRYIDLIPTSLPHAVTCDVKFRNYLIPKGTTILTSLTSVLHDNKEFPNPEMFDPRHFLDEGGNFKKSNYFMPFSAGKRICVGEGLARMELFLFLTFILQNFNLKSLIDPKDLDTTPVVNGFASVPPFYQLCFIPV

The assay addresses Cytochrome P450 2C19 (Homo sapiens) (UniProt P33261). The assay can be described thus: Cytochrome panel assay with activity outcomes. The conditions noted are these: recombinant CYP, pro-luciferin dealkylation, luminescence, p450-cyp2c19; series mostly up to 57.1 µM; activity, negative = inhibition: at the top concentration.
For the compound `CC(C)CN1CCC2(CC1)CCN(C(=O)c1cccn1C)CC2`, the “activity, negative = inhibition” value was 28.4%. Still for that read-out and setting: under `O[C@H](COc1ccccc1)CN1CCCCC1` stands 3.88% [at 11.4 µM]; under `CN(C)c1ncc2nc(-c3cccc(C#N)c3)c(=O)n(C[C@H]3CCCO3)c2n1`, 18.9%.

Usually AC50 stands for the concentration at which the activity in the assay is half-maximal. With `COc1ccc2sc3ccccc3c(=O)c2c1OC`, the AC50 was 25.1 µM (active). With `CCOc1[nH]n(-c2ccc(Cl)cc2)c(=O)c1C=Nc1ccc(O)cc1`, the “activity, negative = inhibition” value is -6.82%. For `O=C(COc1ccc(Cl)cc1)N1CCN(Cc2ccc3c(c2)OCO3)CC1`, the AC50 is 5.01 µM (active). Consider `COc1cc(C(=O)NCc2cccc3ccccc23)cc(Cl)c1OC`, for which the AC50 was 3.16 µM (active). With `O=C(NC(NC(=S)Nc1cc(Cl)ccc1Cl)C(Cl)(Cl)Cl)c1ccco1` (stereo not drawn), the AC50 was 1.58 µM (active).

Take `O=C(OCc1nc2ccccc2[nH]1)C12CC3CC(CC(C3)C1)C2`: the AC50 was 2.51 µM (active).

As to `C[N+]1(CC(=O)OCCCc2ccccc2)CCOCC1`, the “activity, negative = inhibition” value was -21.7%.

As to `CCNC(=O)COC(=O)c1cc(=O)[nH]c2ccccc12`, the “activity, negative = inhibition” value is -10.7%. Regarding `Cc1ccc(-n2nc3ccc(NC(=O)c4ccc5c(c4)OCO5)cc3n2)cc1`, the “activity, negative = inhibition” value is -26.9%.

For `O=C(c1ccncc1)N1CCC2(CC1)CN(C(c1ccccc1)c1ccccc1)C2`, the “activity, negative = inhibition” value was -40.4%. Regarding `COC(=O)C/C=C\[C@@H](C)[C@@H](/C=N\OC[C@@H](O)COCc1ccco1)OC`, the activity, negative = inhibition is -19.2% [at 11.4 µM]. Take `CCCCCCC(C)n1cc(C(C)=O)c(=O)[nH]c1=O` (stereo not drawn): the AC50 was 15.8 µM (active). With `CC(C)Cn1cnc2c(Sc3c([N+](=O)[O-])ncn3C)nc(N)nc21`, the activity, negative = inhibition was 17.8% [at 11.4 µM]. With `C[C@@H]1c2ccccc2CN1CC1=NCCN1`, the “activity, negative = inhibition” value was -9.19%.

Take `COc1ccccc1-c1cncnc1Nc1ccc(F)cc1`: the AC50 was 5.01 µM (active).

Consider `Cc1cccc(NC(=O)CCSc2nc(C)cc(C)n2)c1`, for which the AC50 was 4.47 µM (active). The same measure, in the same setting: under `O=C1CC(N2CCOCC2)C(=O)N1c1cccc(Cl)c1` (stereo not drawn) stands 8.91 µM (active); under `CCn1c2ccccc2c2cc(N=C3SC(CC(=O)Nc4ccccc4OC)C(=O)N3C)ccc21` (stereo not drawn), 1.41 µM (active). As to `Cc1c(N2CCCC2)cc2c(c1NC(=O)c1ccccc1Cl)C(C)(C)CC2(C)C`, the AC50 was 0.794 µM (active).

For the compound `O=S(=O)(c1ccccc1)c1cnn2c(C(F)(F)F)cc(-c3ccc(F)cc3)nc12`, the “activity, negative = inhibition” value is -26.6%. The same measure, in the same setting: under `COc1ccc(NC(=O)c2cc3n(n2)C(C(F)(F)F)CC(c2ccc4c(c2)OCO4)N3)cc1OC` (stereo not drawn) stands -24.3%. Take `COC(=O)c1cccc(NC(=O)Nc2ccc(Cl)c(Cl)c2)c1`: the AC50 was 3.98 µM (active).

Regarding `CN(N=O)c1ccc(/C=C\c2ccnc3ccccc23)cc1`, the activity, negative = inhibition is 14.4% [at 11.4 µM]. As to `CC(=O)Nc1ccc(S(=O)(=O)N2CCN(c3nc(NC4CCCC4)c4ccccc4n3)CC2)cc1`, the AC50 was 7.08 µM (active).

Turning to `COCCNc1nc(-c2ccccc2C)nc2ccccc12`, the “activity, negative = inhibition” value was -15.5%. On the same count and under the same terms, under `O=C1[C@H]2[C@H]3[C@H](O)[C@H](O)C/C(=N/OC[C@@H](O)COCc4ccco4)[C@@H]3CC[C@@H]2C(=O)N1C1CCCCC1` stands 9.78% [at 11.4 µM]. `COC(=O)[C@H](C)NC(=O)[C@@H](C)CO`: the activity, negative = inhibition was 35.5% [at 11.4 µM]. Same read-out and setting: under `O=C(O)c1ccc(OCc2ccccc2)c(Cl)c1` stands 18.7% [at 11.4 µM]; under `CCCC1(C(=O)OC)C=C2C(=C(C(C)C)C(=O)C2C)CN1` (stereo not drawn), -39.5%.

As to `O=C(N1CCOCC1)N1CCN(c2ccccc2)CC1`, the concentration at half-maximal activity (AC50) was 14.1 µM (active). Consider `Cn1c(SCC(=O)c2ccc3c(c2)Cc2ccccc2-3)nnc1-c1ccccc1`, for which the AC50 was 28.2 µM (active). `O=C1C2CCC(C(O)C2)N1Cc1ccccc1` (stereo not drawn): the AC50 was 15.8 µM (active). Turning to `CCON=C1C(C)(C)C(C)(C)C(C)(C)C1(C)C`, the activity, negative = inhibition was -8.06% [at 11.4 µM]. On the same count and under the same terms, under `O=c1c(-c2cc(F)cc(F)c2)nc2cnc(N3CCOCC3)nc2n1C1CC1` stands 24.5%. Consider `CN(C)Cc1ccccc1-c1cc(N(C)Cc2ccco2)ncn1`, for which the “activity, negative = inhibition” value was 37.8%.

Turning to `Cn1cc(-c2nc3cncnc3n(Cc3ccccc3Cl)c2=O)c2ccccc21`, the “activity, negative = inhibition” value was 1.7%. `Cc1cccc(CN(C)CCc2ccccn2)c1`: the AC50 is 15.8 µM (active).

In the case of `CCOc1cccc(/C(O)=C2/C(=O)C(=O)N(Cc3ccco3)C2c2ccncc2)c1` (stereo not drawn), the AC50 was 10 µM (active). As for `c1ccc2c(CC3=NCCN3)cccc2c1`, the activity, negative = inhibition is -5.96% [at 25.6 µM]. In the case of `FC(F)(F)c1cccc(N2CCN(CC3CC4C=CC3C4)CC2)c1` (stereo not drawn), the AC50 is 8.91 µM (active). Consider `Cc1cc(C(C)(C)C)cc(CNC2CCCCC2)c1O`, for which the AC50 is 0.02 µM (active). With `COc1ccccc1NC(=O)CN1CCN(C2c3ccccc3-c3ccccc32)CC1`, the AC50 was 0.708 µM (active). Still for that read-out and setting: under `Clc1ccc(Cn2c(-c3cccnc3Cl)nc3ccccc32)c(Cl)c1` stands 0.891 µM (active). `Cn1c(C(=O)N2COCC2(C)C)cc2c(=O)n3ccccc3nc21`: the “activity, negative = inhibition” value was -15.8%. For `O=C(NNc1nc2ccccc2s1)C1CC1`, the AC50 is 15.8 µM (active).

`CCn1nccc1C(=O)Nc1nc2ccccc2n1CCN1CCCCC1`: the “activity, negative = inhibition” value was -4.94%. For `O=C(NNC(=O)C1CCN(S(=O)(=O)c2ccc(Cl)cc2)CC1)c1ccc(Cl)cc1`, the “activity, negative = inhibition” value is 22.2%. Take `CCOc1cc(/C=N/O)cc(Cl)c1OC`: the AC50 was 20 µM (active). In the case of `CC(=O)N1CCC2(CCCN(C(=O)Nc3cccc(F)c3)C2)CC1`, the “activity, negative = inhibition” value is -27.7%.

With `COc1cc2cc3c4cc(OC)c(OC)cc4cc[n+]3c(C)c2cc1OC`, the activity, negative = inhibition was 44.3% [at 25.6 µM].

With `CCOC(=O)N/N=C1/C[C@@H](O)[C@@H](O)[C@@H]2[C@@H]3C(=O)N(Cc4ccccc4)C(=O)[C@H]3CC[C@@H]12`, the “activity, negative = inhibition” value was 11.9% [at 11.4 µM]. With `COc1ccc(C(=O)N2CCC3(CCCN(Cc4ccccc4OC)C3)CC2)cc1`, the AC50 entry was “inactive”. Consider `c1ccc(CSc2nnc(-c3sccc3-n3cccc3)o2)cc1`, for which the AC50 is 2 µM (active). Regarding `COc1ccccc1-c1nccc(NCc2ccccc2)n1`, the AC50 was 7.94 µM (active). Turning to `O=c1c2ccc(Cl)cc2nc(-c2cccc(C(F)(F)F)c2)n1O`, the AC50 was 14.1 µM (active).
